This is an account of results in PubChem BioAssay (NCI).

The panel holds about 83,000 compounds, 20% with a hit somewhere; the sample as a whole holds those more often.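 Assay: single dose, 48 h. Readout: percent growth (0 = no net growth; negative = cell death). Active: <10.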 Values without a mark were called inactive. Activity calls are given as the source filed them.

One test deals with SK-MEL-5 melanoma. Nature of the test: NCI-60 one-dose screen, 48 h (100 = growth as untreated, 0 = no growth, -100 = all killed). The settings on record: 10 µM unless noted.
On to `NC(=O)c1cc2c3ccccc3ccn2c1-c1ccccc1`, for which the growth was -34.2% (active).

For the compound `Clc1ccc(/C=C/c2ccccn2)cc1`, the growth is 101%.

With `CC(=O)c1cccc(N(C)S(=O)(=O)c2ccc(C)cc2)c1`, the growth is 90.1%.

For `Cc1onc(-c2c(F)cccc2Cl)c1-c1ncc(-c2ccc(Br)cc2)o1`, the growth was 10.8%.

Consider `BrCc1cccc(C[P+](c2ccccc2)(c2ccccc2)c2ccccc2)c1`, for which the growth was 22.6%.

In the case of `CCCC(OC(C)=O)c1ccc2c(c1)OCO2` (stereo unspecified), the growth is 102%.

Consider `O=C1NC(=O)/C(=C\c2ccncc2)N1`, for which the growth was 97.2%.

In the next test the test system is UACC-62 melanoma. The description is as above. The settings on record: 10 µM unless noted.
As to `Cn1/c(=N\N=C\c2ccccc2OCCO)sc2ccccc21`, the growth is 90%.

Take `C=C1C(=O)C2CCC1C2` (stereo unspecified): the growth is 108%.

For the compound `Cc1ccc(OC(=O)c2ccccc2)cc1`, the growth was 112%.

As to `CCOC(=O)c1cc(Cl)c(O)c(Cl)c1`, the growth was 105%.

Turning to `C[n+]1cc2cc3c(cc2c2ccccc21)OCO3`, the growth is 72.7%.

As to `Cc1ccc(Cc2ccc(C)cc2)cc1`, the growth was 104%.

Regarding `NCCCN1CCCC1=O`, the growth is 96.4%.

With `CCCCCCCCCCCCCCCCCCSC(=N)N`, the growth was 77.6%.

Consider `C=C1C(=O)C2CCN1CC2`, for which the growth was 97.3%.

As for `Cc1ccc[n+](CCC(N)=O)c1`, the growth was 101%.

Consider `N#CC1(O)CCCCC1`, for which the growth is 106%.

Regarding `CCOC(=O)CO`, the growth is 103%.

In the case of `CCOC(=O)N[C@H]1CCc2cc(OC)c(OC)c(OC)c2-c2ccc(SC)c(=O)cc21`, the growth was 39.9%.

Take `CC1CCC(C)(C)c2ccccc21` (stereo unspecified): the growth was 103%.

Take `O=C1C=Cc2ccccc2/C1=C/c1[nH]c(=O)[nH]c1O`: the growth is 24%.

Turning to `CCN(CC)CCCC(C)NC(=S)N/N=C(\C)c1ccccn1` (stereo unspecified), the growth is 22.3%.

With `Cn1c(=O)c2[nH]c(CC(=O)O)nc2n(C)c1=O`, the growth was 108%.

As to `Cc1ccc(/C=N/NC(N)=S)s1`, the growth was 102%.

`CCNC(=O)Oc1ccc[nH]c1=O`: the growth is 96.1%.

As to `Cc1cccc(C)c1NC(=S)/N=C\c1c(O)[nH]c(=O)[nH]c1=O`, the growth was 90.9%.

Regarding `O=C(OCC1CCCO1)c1ccc([N+](=O)[O-])cc1` (stereo unspecified), the growth is 99.8%.

Regarding `CC(=O)c1cccc(NS(=O)(=O)c2ccc(C)cc2)c1`, the growth was 84.4%.

Take `COc1nc(Nc2cccc(C(F)(F)F)c2)nc(OC)n1`: the growth is 103%.

For the compound `COC1OC(C(COC(C)=O)OC(C)=O)C(OC(C)=O)C(OC(C)=O)C1OC(C)=O` (stereo unspecified), the growth was 110%.

In the case of `NC(=O)c1cc2c3ccccc3ccn2c1-c1ccccc1`, the growth is 31.7%.

Regarding `Clc1ccc(/C=C/c2ccccn2)cc1`, the growth was 106%.

`CC(=O)c1cccc(N(C)S(=O)(=O)c2ccc(C)cc2)c1`: the growth is 96%.

In the case of `Cc1onc(-c2c(F)cccc2Cl)c1-c1ncc(-c2ccc(Br)cc2)o1`, the growth was 34%.

As to `O=S(=O)(O)C(C(I)I)S(=O)(=O)O`, the growth is 110%.

For `Clc1ccc(-c2noc(/C=C\c3ccccc3)n2)cc1`, the growth is 100%.

Regarding `BrCc1cccc(C[P+](c2ccccc2)(c2ccccc2)c2ccccc2)c1`, the growth was 54.7%.

`CCCC(OC(C)=O)c1ccc2c(c1)OCO2` (stereo unspecified): the growth is 102%.

For the compound `CC(=O)Nc1ccc(C(=O)c2ccc(S(=O)(=O)Nc3ccccc3)cc2)cc1`, the growth is 83.1%.

Turning to `O=C1NC(=O)/C(=C\c2ccncc2)N1`, the growth was 95.8%.
